# From PubChem BioAssay AID1508600 (Functional Genomics Laboratory (NCATS/FGL), 2020)
# Out of some 53,000 sequences screened, about 3,700 (7%) were called active. Many of the other results were omitted from the sample, so actives are more common in it than they were. Values without a mark were called inactive.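 The calls were made as follows: active = gene knockdowns whose robust z-score for IL-1 alpha signal is at least 2 or at most -2, so actives lie on both sides; inactive = the rest.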
# Assay: Components of the Cytosolic LPS Sensing Pathway: Gene Identification via Genome-wide siRNA Screen;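 also: robust z of the log signal after scaling to non-targeting control siRNA wells of the plate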
# Details: RAW264.7 macrophages, IL-1a HTRF, actives lie on both sides, screened at 100 nM (by protocol), cells primed 5 h with Pam3CSK4 first
# Outline: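 Read-out: IL-1a HTRF on supernatant, divided by plate negative-control median ×100, log-transformed and converted to robust z-score. Cells were RAW264.7 given 100 nM siRNA, Pam3CSK4-primed 5 hours, then LipidA-transfected 24 hour.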
row,Sequence,z-score
1,GCUUACCUGCUGUCUUAAUTT against F630003A18Rik,0.42
2,CCAAUGAUAGACUUUAUACTT against Adgrv1,-0.252
3,GCCAGGAUAUGGAUAUGCATT against 1520401A03Rik,-2.06 (active)
4,GGAUAGAGUUAAUGAAAAGTT against Poc5,0.827
5,GCAUAGUCUUGUUAACCAGTT against Poldip3,-0.689
6,GGUGGAGAUUAUUCAUGUUTT against Dpp8,2.31 (active)
7,GCUUCUUAUGAAAAGAUGCTT against Epc2,0.463
8,GCUUACUAAGGUGAUAAUGTT against Il17d,0.0918
9,GCUUUGUUUGAAAAUGCGATT against Nrde2,-0.66
10,GGUAUAGUAGUGGAAGAUUTT against Uso1,0.341
11,GGGAGCUAAUGAGCAAGGATT against Galk1,2.5 (active)
12,GGAGAACUCUUUCAGAUUCTT against Stk36,0.957
13,CUUACCACCCUGAGUUUCATT against Olfr1066,-3.2 (active)
14,GGUGCAGUUCAGCAACAAGTT against Mat2b,-1.65
15,GGCCGUUUCACUACCAUUCTT against Ier2,0.259
16,GGAAGAAUGUAGGAGGAAGTT against Sln,0.246
17,AGGGCACAAAAGGUGACAATT against Rph3al,-0.887
18,CCUUCUACUAAUCAAGAGATT against Sparc,-0.578
19,GGAACUGGGUCCUCAUUCCTT against Capn1,-1.6
20,UGAAUAAGGUGUGGUGCUCTT against Vmn1r148,0.607
21,CCUGAGAUUUCCUAACAUCTT against Prr11,-0.281
22,GGCAUGGACAUUGAUGACATT against Dnajb1,-0.834
23,GGAAGCUUACAUUGUGAAGTT against Unc5c,-0.735

row,Sequence,z-score
1,GCAGCAUAGAGACUAAAUCTT against Usp17la,0.604
2,CCCUAAGGUGGCAGAAAUCTT against Atp1a2,-1.49
3,GGAGUUUGCCAGUCAGAUCTT against Ralgps1,-2.11 (active)
4,GGACCUGAGUUAGGAGAAUTT against Zfp105,-2.06 (active)
5,GCGUAGAAGACACUUAUAGTT against Zc3h14,1.47
6,GCCUGGUAGUUAGUCAGAATT against Klf11,2.4 (active)
7,GGCAGGAAAACUGCCAAUGTT against Gm6034,1.36
8,GGGAUGUUUUGUUUUUAACTT against Mlc1,0.384
9,CCCUCCUCAGUAUUGUACUTT against Dtx2,2.51 (active)
10,CCUAAACCAGUCUUUUCUCTT against Cnep1r1,0.369
11,GGCAUUGAGAUGAAAUGAATT against 4933427E11Rik,-2.5 (active)
12,GGAAAGAAAAAUCAGAGAATT against Adprhl1,-0.866
13,GGUCUGGUGGAGUUGAGAATT against Ccdc80,-0.617
14,GGAGGACGUAUCAUUACAUTT against Twf1,1.95
15,GGAGCAGUCUCCUUUUUGUTT against Pcnp,2.14 (active)
16,GGCAGAGGAAAUCAUGAAGTT against Clpp,-1.05
17,CCAAUCUGAAGUGCUACUATT against Trim42,0.368
18,GGAUCCAGACACCUCAAGATT against Vxn,0.702
19,GCUGUUACCUUGACGAAUATT against Tsc2,1.32
20,CGACUGGAUACCAAAUUACTT against Mtrex,-1.21
21,GGAGGGUAUUAGUGCACUGTT against Ptpn1,-0.111
22,GGCUUUGAACAGGAAAGACTT against Ube2z,-0.417
23,GGAAUAGGACCUAUGUCUGTT against Nr2e1,-0.455

row,Sequence,z-score
1,GGAAGUCGGGCAAAUACAATT against Tacstd2,5.77 (active)
2,GGAUUUCUCGGAAGUCGAGTT against Cd3e,0.517
3,GGUUCCUUAAUUUAUUGCCTT against Fbxl22,2.31 (active)
4,CGAGUUUAAAGUGAGAAGATT against Pou1f1,0.488
5,GCAAAGUUCACCUAAUUGGTT against Lipc,-1.03
6,GCCAGGAUACUAAGUGUUUTT against Jpt2,1.05
7,GGAGGCAGCUCCUAUGAUGTT against Rbm28,0.378
8,GGUCAGUUGAGAUGUUUUUTT against Pag1,0.346
9,GCAGAAUGUCACUAAGUGCTT against Sdcbp2,0.271
10,CGUUAAUUGCCCUCAAAGATT against Spon1,1.03
11,GGCAAAGAUGAUGGAAAAATT against Srp68,0.307
12,GGGUAAUUAUUGUUUUCUGTT against Eif4e3,2.19 (active)
13,GGCCUCAACUAAGAACCCUTT against Pcdh1,-0.298
14,GGUGCUUAAUUCCUGUCCCTT against Ggn,-0.855
15,GGAAAGAUAGAAGACAAACTT against Spry4,-0.0777
16,GGAGACAAAGCAUUAUCUATT against Usp33,-0.366
17,GGACAAGCUGAGGUGAAAATT against Maats1,-1.08
18,GCAUACAACUGUUCAUAGATT against Nsrp1,-0.476
19,GCCAAGAAACAAUACUCAUTT against Olfr1352,0.694
20,GGUUACGAAAAGCUGCCUUTT against Ints14,-0.125
21,GAUGAAGAGGCAGGCCAAGTT against Nkx2-4,2.63 (active)
22,CCCUCUCUUUGGAUACACATT against Tenm4,-2.98 (active)
23,CCCUUUAAUACAUACAGUUTT against Mesp2,1.14
